# Paper PMC7862700, “An all-to-all approach to the identification of sequence-specific readers for epigenetic DNA modifications on cytosine”
# Key:
# Test in all cases: DAPPL (digital affinity profiling via proximity ligation, sequencing); 10 mM Tris-HCl pH 7.5, 50 mM NaCl, 1 mM DTT, 4% glycerol, room temperature, 30 min; GST-TFs on glutathione beads, 16-mer random dsDNA library, 0.1% formaldehyde crosslink after washing; high values mean tight binding
# FLI1 = target: T1, FLI1 (Homo sapiens, UniProt Q01543 1-452); conditions: protein: recombinant; tags: N-terminal GST; dsDNA, one strand shown
# T1 sequence: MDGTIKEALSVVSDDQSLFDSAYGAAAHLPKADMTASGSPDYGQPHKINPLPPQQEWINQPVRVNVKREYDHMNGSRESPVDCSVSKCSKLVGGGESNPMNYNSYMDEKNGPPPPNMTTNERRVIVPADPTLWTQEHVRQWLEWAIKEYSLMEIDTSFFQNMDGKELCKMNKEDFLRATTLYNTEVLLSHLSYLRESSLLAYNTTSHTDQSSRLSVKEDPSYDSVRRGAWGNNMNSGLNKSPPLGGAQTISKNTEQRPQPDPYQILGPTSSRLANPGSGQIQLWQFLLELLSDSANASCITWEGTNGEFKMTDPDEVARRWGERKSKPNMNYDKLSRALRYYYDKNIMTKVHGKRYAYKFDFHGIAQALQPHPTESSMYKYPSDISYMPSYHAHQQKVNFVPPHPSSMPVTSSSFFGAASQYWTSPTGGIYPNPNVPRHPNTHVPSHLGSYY
# Method in brief: (§1)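 GST fusions of human transcription factors were expressed in yeast and captured with glutathione beads. Once given DNA barcodes and pooled alongside a tag-only sample, they were incubated for 30 min at room temperature with 200 nmole of a random double-stranded 16-mer DNA library in Tris/NaCl/DTT/glycerol buffer, then washed, crosslinked (0.1% formaldehyde), proximity-ligated, PCR-amplified and sequenced on an Illumina NextSeq500. The binding signal of each hexamer is its read frequency for a factor divided by its frequency for the tag-only sample.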
# ELK1 = target: T2, ELK1 (Homo sapiens, UniProt P19419 1-428); conditions: protein: recombinant; tags: N-terminal GST; dsDNA, one strand shown
# T2 sequence: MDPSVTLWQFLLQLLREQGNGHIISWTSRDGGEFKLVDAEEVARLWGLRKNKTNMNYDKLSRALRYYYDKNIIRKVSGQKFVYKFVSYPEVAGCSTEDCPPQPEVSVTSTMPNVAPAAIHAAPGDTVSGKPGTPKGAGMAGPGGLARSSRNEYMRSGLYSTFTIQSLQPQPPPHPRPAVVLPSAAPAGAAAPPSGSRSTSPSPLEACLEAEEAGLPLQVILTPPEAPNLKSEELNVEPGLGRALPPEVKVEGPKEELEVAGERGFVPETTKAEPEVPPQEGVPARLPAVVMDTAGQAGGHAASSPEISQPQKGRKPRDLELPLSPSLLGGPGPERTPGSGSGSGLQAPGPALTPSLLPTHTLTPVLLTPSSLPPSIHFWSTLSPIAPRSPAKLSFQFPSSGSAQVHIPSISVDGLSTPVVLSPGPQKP
# Method in brief: as §1
# GABPA = target: T3, GABPA (Homo sapiens, UniProt Q06546 1-454); conditions: protein: recombinant; tags: N-terminal GST; dsDNA, one strand shown
# T3 sequence: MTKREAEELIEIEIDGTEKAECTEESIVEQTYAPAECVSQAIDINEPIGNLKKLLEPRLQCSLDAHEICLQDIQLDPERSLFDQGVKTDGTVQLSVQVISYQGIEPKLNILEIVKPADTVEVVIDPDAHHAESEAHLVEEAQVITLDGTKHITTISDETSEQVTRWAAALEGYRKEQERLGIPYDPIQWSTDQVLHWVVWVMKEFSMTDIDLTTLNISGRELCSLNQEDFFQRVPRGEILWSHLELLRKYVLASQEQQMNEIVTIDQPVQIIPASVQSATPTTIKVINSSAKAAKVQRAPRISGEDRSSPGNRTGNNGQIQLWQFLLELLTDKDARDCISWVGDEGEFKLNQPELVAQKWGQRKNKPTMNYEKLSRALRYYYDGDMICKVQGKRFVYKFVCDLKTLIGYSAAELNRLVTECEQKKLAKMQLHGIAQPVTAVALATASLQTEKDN
# Method in brief: as §1
# ERG = target: T4, ERG (Homo sapiens, UniProt P11308 1-479); conditions: protein: recombinant; tags: N-terminal GST; dsDNA, one strand shown
# T4 sequence: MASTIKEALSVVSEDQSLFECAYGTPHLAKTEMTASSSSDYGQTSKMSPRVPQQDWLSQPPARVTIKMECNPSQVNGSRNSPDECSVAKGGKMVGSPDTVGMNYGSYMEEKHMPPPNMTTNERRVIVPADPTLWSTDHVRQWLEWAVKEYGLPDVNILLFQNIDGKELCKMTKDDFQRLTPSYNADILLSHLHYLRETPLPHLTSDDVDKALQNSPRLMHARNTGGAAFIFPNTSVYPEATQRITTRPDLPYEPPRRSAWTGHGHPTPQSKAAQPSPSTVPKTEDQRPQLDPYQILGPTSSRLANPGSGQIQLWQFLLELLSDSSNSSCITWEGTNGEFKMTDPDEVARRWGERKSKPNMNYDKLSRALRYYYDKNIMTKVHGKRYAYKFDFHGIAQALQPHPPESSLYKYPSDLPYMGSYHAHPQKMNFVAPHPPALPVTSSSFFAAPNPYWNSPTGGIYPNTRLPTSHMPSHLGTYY
# Method in brief: as §1
# ELF1 = ELF1 (Homo sapiens, UniProt P32519 1-619); conditions: protein: recombinant; tags: N-terminal GST; dsDNA, one strand shown
# Method in brief: as §1
# EHF = target: T5, EHF (Homo sapiens, UniProt Q9NZC4 1-300); conditions: protein: recombinant; tags: N-terminal GST; dsDNA, one strand shown
# T5 sequence: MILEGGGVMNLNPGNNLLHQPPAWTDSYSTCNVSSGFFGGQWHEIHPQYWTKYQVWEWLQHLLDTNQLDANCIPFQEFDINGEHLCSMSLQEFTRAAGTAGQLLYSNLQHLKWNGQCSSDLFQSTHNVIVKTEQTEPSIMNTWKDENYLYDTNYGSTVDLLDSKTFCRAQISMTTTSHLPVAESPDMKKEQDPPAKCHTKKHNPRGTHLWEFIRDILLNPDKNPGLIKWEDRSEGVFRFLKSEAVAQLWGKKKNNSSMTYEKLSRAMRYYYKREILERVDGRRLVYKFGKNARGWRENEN
# Method in brief: as §1
# SPI1 = SPI1 (Homo sapiens, UniProt P17947 1-270); conditions: protein: recombinant; tags: N-terminal GST; dsDNA, one strand shown
# Method in brief: as §1
# SPIB = SPIB (Homo sapiens, UniProt Q01892 1-262); conditions: protein: recombinant; tags: N-terminal GST; dsDNA, one strand shown
# Method in brief: as §1
# ELK3 = target: T6, ELK3 (Homo sapiens, UniProt P41970 1-407); conditions: protein: recombinant; tags: N-terminal GST; dsDNA, one strand shown
# T6 sequence: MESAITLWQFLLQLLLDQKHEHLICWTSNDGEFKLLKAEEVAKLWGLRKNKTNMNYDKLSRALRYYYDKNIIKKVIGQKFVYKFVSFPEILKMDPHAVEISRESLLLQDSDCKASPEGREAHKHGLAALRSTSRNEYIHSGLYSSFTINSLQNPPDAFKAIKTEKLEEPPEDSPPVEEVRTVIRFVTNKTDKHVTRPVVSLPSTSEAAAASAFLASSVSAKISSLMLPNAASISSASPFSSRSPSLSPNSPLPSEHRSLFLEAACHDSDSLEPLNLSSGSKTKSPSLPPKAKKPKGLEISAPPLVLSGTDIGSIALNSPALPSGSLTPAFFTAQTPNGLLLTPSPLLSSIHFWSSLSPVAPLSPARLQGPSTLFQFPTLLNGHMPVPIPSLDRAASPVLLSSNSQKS
# Method in brief: as §1
# FEV = target: T7, FEV (Homo sapiens, UniProt Q99581 1-238); conditions: protein: recombinant; tags: N-terminal GST; dsDNA, one strand shown
# T7 sequence: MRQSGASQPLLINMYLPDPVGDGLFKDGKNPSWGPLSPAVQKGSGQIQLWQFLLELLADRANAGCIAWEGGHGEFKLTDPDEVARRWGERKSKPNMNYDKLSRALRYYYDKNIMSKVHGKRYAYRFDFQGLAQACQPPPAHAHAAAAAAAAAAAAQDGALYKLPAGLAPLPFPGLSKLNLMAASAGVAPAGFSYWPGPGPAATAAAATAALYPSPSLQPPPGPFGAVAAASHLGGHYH
# Method in brief: as §1
# ETV5 = ETV5 (Homo sapiens, UniProt P41161 1-510); conditions: protein: recombinant; tags: N-terminal GST; dsDNA, one strand shown
# Method in brief: as §1
# HSF1 = HSF1 (Homo sapiens, UniProt Q00613 1-529); conditions: protein: recombinant; tags: N-terminal GST; chain copies: 3; dsDNA, one strand shown
# Method in brief: as §1
# SPIC = target: T8, SPIC (Homo sapiens, UniProt Q8N5J4 1-248); conditions: protein: recombinant; tags: N-terminal GST; dsDNA, one strand shown
# T8 sequence: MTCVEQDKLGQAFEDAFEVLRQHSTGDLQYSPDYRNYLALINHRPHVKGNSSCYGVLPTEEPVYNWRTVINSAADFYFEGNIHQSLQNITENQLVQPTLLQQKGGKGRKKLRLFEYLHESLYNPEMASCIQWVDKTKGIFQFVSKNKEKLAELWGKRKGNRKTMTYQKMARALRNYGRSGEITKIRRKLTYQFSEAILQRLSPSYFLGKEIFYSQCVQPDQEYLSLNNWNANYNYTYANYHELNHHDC
# Method in brief: as §1
# ELF4 = ELF4 (Homo sapiens, UniProt Q99607 1-663); conditions: protein: recombinant; tags: N-terminal GST; dsDNA, one strand shown
# Method in brief: as §1
# ELK4 = target: T9, ELK4 (Homo sapiens, UniProt P28324-2 1-405); conditions: protein: recombinant; tags: N-terminal GST; dsDNA, one strand shown
# T9 sequence: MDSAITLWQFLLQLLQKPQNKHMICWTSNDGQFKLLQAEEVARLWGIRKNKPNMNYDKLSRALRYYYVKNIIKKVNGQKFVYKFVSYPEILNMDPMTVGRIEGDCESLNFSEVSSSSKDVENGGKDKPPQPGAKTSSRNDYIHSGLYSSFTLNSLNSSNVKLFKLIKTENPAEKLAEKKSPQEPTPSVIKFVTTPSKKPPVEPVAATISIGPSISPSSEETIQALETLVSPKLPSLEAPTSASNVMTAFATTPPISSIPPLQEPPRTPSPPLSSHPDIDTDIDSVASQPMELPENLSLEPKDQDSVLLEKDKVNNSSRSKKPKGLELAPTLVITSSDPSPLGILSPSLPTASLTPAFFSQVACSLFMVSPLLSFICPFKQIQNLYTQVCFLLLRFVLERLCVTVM
# Method in brief: as §1
# ETV2 = target: T10, ETV2 (Homo sapiens, UniProt O00321 1-342); conditions: protein: recombinant; tags: N-terminal GST; dsDNA, one strand shown
# T10 sequence: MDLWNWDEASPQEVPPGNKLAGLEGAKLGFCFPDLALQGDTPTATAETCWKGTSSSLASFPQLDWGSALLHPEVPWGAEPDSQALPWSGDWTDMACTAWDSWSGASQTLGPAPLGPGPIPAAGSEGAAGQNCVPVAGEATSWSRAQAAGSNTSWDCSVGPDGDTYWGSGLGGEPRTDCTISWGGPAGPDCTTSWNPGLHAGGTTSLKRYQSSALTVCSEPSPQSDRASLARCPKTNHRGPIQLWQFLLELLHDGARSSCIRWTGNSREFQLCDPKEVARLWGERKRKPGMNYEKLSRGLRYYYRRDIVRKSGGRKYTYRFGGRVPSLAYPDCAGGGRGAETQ
# Method in brief: as §1
# ELF3 = target: T11, ELF3 (Homo sapiens, UniProt P78545 1-371); conditions: protein: recombinant; tags: N-terminal GST; dsDNA, one strand shown
# T11 sequence: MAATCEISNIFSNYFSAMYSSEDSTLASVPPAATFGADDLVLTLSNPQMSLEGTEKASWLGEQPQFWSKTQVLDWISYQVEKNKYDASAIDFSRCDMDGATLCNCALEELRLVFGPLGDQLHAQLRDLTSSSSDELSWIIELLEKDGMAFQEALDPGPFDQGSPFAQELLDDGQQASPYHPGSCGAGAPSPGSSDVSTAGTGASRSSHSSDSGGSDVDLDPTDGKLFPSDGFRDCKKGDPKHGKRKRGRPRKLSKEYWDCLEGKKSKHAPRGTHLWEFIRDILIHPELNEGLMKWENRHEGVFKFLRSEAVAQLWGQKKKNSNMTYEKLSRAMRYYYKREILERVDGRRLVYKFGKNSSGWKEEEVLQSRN
# Method in brief: as §1
# ETV1 = ETV1 (Homo sapiens, UniProt P50549 1-477); conditions: protein: recombinant; tags: N-terminal GST; dsDNA, one strand shown
# Method in brief: as §1
# HSF1, sequence (Q00613 whole entry): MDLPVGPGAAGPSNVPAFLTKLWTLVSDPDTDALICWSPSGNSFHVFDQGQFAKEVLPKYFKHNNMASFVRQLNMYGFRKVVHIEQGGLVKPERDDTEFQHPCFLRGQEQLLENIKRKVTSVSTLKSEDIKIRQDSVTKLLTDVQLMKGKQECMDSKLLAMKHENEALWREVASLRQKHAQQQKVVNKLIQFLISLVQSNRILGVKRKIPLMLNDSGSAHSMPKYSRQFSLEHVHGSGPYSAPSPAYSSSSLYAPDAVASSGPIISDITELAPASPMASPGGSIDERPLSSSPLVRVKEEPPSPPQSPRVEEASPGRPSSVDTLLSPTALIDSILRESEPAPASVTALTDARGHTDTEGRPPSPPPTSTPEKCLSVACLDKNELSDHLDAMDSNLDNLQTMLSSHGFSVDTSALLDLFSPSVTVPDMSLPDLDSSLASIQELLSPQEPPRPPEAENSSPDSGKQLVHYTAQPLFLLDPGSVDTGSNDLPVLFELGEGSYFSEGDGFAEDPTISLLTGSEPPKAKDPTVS
# ELF4, sequence (Q99607 whole entry): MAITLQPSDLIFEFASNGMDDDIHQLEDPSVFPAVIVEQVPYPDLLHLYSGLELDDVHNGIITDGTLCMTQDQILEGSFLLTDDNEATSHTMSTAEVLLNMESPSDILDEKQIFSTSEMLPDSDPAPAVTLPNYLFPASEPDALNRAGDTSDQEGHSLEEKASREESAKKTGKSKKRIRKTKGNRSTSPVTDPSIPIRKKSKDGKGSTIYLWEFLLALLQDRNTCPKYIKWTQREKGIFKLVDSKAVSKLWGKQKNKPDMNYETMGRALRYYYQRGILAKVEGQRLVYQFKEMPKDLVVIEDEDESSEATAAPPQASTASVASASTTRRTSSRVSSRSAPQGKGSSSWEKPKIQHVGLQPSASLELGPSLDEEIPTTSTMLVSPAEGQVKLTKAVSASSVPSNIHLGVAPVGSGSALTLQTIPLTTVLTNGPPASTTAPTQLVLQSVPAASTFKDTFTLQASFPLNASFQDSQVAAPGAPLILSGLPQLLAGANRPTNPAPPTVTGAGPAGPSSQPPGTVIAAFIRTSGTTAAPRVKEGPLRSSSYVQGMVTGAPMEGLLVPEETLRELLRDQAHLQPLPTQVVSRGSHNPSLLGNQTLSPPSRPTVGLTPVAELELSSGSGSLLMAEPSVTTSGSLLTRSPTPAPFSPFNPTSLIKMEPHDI
# ELF1, sequence (P32519 whole entry): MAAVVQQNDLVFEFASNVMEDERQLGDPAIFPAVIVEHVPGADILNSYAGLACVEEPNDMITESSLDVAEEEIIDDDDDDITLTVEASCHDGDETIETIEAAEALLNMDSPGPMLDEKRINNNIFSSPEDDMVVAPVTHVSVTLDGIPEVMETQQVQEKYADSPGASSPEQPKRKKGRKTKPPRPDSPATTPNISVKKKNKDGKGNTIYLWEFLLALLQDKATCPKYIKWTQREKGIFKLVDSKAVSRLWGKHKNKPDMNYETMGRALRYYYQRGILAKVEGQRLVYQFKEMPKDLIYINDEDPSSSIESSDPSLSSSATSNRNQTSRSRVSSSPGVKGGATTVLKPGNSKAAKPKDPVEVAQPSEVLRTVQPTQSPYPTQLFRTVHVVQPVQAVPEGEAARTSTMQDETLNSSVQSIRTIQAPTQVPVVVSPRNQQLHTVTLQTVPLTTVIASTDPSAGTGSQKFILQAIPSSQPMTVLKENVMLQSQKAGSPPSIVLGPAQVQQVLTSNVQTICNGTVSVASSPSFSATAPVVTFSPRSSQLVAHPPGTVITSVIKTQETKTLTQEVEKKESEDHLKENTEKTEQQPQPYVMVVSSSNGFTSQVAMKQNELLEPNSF
# SPIB, sequence (Q01892 whole entry): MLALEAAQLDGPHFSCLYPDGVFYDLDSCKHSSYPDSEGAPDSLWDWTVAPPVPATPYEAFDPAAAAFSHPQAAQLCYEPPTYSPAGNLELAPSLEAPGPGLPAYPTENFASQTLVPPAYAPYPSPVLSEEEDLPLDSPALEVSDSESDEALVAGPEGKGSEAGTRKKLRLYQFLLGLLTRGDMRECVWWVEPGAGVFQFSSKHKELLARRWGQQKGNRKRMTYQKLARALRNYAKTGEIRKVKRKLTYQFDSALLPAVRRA
# ETV5, sequence (P41161 whole entry): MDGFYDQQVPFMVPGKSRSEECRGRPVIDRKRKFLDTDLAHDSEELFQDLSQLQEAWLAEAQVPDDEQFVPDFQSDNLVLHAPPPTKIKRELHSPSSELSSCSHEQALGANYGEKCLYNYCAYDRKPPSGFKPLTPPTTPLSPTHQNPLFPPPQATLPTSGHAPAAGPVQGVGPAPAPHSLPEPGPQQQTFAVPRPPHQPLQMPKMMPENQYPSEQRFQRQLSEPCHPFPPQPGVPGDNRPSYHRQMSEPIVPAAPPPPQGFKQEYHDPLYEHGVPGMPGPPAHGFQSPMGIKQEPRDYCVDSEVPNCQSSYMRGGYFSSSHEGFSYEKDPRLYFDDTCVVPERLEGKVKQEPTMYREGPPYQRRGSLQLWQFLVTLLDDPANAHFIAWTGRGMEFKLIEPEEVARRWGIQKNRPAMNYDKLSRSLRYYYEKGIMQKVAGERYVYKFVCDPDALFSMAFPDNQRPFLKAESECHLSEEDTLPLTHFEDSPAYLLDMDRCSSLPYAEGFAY
# ETV1, sequence (P50549 whole entry): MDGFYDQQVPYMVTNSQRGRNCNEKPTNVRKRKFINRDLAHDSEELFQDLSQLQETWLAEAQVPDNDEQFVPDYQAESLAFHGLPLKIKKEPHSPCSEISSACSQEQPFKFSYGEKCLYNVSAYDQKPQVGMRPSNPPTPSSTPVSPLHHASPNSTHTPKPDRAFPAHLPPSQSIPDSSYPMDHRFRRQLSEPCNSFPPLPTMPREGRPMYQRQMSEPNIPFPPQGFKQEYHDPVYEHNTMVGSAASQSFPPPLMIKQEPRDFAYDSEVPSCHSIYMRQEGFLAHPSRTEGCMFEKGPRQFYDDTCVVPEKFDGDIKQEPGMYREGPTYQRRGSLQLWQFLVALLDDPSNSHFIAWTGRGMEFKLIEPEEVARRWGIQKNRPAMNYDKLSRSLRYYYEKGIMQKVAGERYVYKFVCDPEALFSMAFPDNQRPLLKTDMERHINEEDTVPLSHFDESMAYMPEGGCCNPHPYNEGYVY
sequence,measurement,setting,value
CCCTCA,binding signal,FLI1,"1.28 fold enrichment (6-mer frequency, TF over GST control)"
same,binding signal,ELK1,"1.11 fold enrichment (6-mer frequency, TF over GST control)"
same,binding signal,GABPA,"1.18 fold enrichment (6-mer frequency, TF over GST control)"
same,binding signal,ERG,"1.16 fold enrichment (6-mer frequency, TF over GST control)"
same,binding signal,ELF1,"1.19 fold enrichment (6-mer frequency, TF over GST control)"
same,binding signal,EHF,"1.1 fold enrichment (6-mer frequency, TF over GST control)"
same,binding signal,SPI1,"1.12 fold enrichment (6-mer frequency, TF over GST control)"
same,binding signal,SPIB,"1.25 fold enrichment (6-mer frequency, TF over GST control)"
same,binding signal,ELK3,"1.19 fold enrichment (6-mer frequency, TF over GST control)"
same,binding signal,FEV,"1.24 fold enrichment (6-mer frequency, TF over GST control)"
same,binding signal,ETV5,"1.18 fold enrichment (6-mer frequency, TF over GST control)"
same,binding signal,HSF1,"1.03 fold enrichment (6-mer frequency, TF over GST control)"
same,binding signal,SPIC,"1.06 fold enrichment (6-mer frequency, TF over GST control)"
same,binding signal,ELF4,"1.28 fold enrichment (6-mer frequency, TF over GST control)"
same,binding signal,ELK4,"1.11 fold enrichment (6-mer frequency, TF over GST control)"
same,binding signal,ETV2,"1.29 fold enrichment (6-mer frequency, TF over GST control)"
same,binding signal,ELF3,"1.17 fold enrichment (6-mer frequency, TF over GST control)"
same,binding signal,ETV1,"1.19 fold enrichment (6-mer frequency, TF over GST control)"
